The nature of this assay: NCI Yeast Anticancer Drug Screen. Data for the mlh1 rad18 strain (AID 175). To be noted: S. cerevisiae mlh1 rad18 strain growth inhibition, stronger effect = higher value. On the procedure:
Growth inhibition of yeast strains with defined genetic alterations is measured as a screen for potential anti-cancer activity. Selected strains with alterations in DNA damage repair or cell cycle control were exposed to compounds and growth inhibition was measured relative to vehicle treated controls. The strain used in this assay is mlh1 rad18

[1] abbreviates: at 5.0 µM (retest, dose inferred, filed as 0.5).
[2] abbreviates: at 50.0 µM (retest, dose inferred, filed as 5.0).

Where “and” joins values, the source holds several entries; their conditions need not be identical. Identical values can stand only once. About 79,000 compounds went through this panel and 15% of them were active in at least one assay; those are over-represented in the sample as a whole. Some structures have more than one record in an assay (separate samples or runs), and their calls can disagree. Calls of active or inactive are those of the source. No stated cut-off is given here; in the data, active means growth inhibition above about 70%; inactive means the rest.

Take `CCc1cc2c(cc1-c1csc(C/C(N)=N/O)n1)C(C)(C)CCC2(C)C`: the growth inhibition under setting [1] is 60% (inactive), the growth inhibition under setting [2] was 94% (active) and the growth inhibition (at 50.0 µM) was 90.3% (active).

Regarding `NC(N)=N/N=C1\C(=O)N(c2ccc(Cl)cc2)C(=O)C1C(=O)Nc1ccc(Cl)cc1` (stereo unspecified), the growth inhibition is, setting by setting: under setting [1], 2% (inactive); under setting [2], -14% (inactive); (at 50.0 µM) 83.1% (active).

Turning to `CC1=C2C(=O)[C@H]3[C@@H](CC=C4C[C@@H](O)CC[C@@]43C)[C@@H]2CC[C@]12O[C@@H]1C[C@H](C)CN[C@H]1[C@H]2C`, the growth inhibition is 10% (inactive) and 5% (inactive) under setting [1]; 95% (active) and 89% (active) under setting [2]; 90.7% (active) and 87.4% (active) (at 50.0 µM).

For `BrCC[N+]12CC[N+](CCBr)(CC1)C2`, the growth inhibition under setting [1] is 64% (inactive) and 42% (inactive); the growth inhibition under setting [2] was 95% (active) and 90% (active); the growth inhibition (at 50.0 µM) was 90.6% (active) and 86.9% (active).

With `Cc1ccc(C(=O)CCl)c(C)c1`, the growth inhibition is, setting by setting: under setting [1], 28% (inactive) and 7% (inactive); under setting [2], 99% (active); (at 50.0 µM) 97.7% (active) and 97.1% (active).

On to `CCC1(C2=CCCCC2)C(=O)NC(=S)NC1=O`, for which the growth inhibition was 0% (inactive) under setting [1]; 79% (active) under setting [2]; 25.5% (inactive) and 85% (active) (at 50.0 µM).

As to `CNC(=O)ON(C(C)=O)C(=O)NC`, the growth inhibition is 12% (inactive) under setting [1] and 22% (inactive) under setting [2].

On to `CC(=O)[CH-]C(=O)c1ccccc1.CC(=O)[CH-]C(=O)c1ccccc1.C[C@]12CCC(=O)C=C1CC[C@@H]1C2CC[C@@]2(C)C1CC[C@@H]2[O-].C[C@]12CCC(=O)C=C1CC[C@@H]1C2CC[C@@]2(C)C1CC[C@@H]2[O-].Cl.[Ti+4]` (stereo partly specified), for which the growth inhibition reads like this: under setting [1], 47% (inactive); under setting [2], 84% (active); (at 50.0 µM) 73.2% (active).

As to `O=c1oc2ccccc2c(O)c1C(c1ccc2c(c1)Cc1ccccc1-2)c1c(O)c2ccccc2oc1=O`, the growth inhibition runs as follows: under setting [1], 14% (inactive); under setting [2], 59% (inactive); (at 50.0 µM) 88% (active).

For the compound `Cn1cnc(C(=N)[Se])c1N`, the growth inhibition under setting [1] is 78% (active), the growth inhibition under setting [2] is 94% (active) and the growth inhibition (at 50.0 µM) was 67.7% (inactive).

Regarding `CCCCCCCCCCCC1CCCC(C)N1` (stereo unspecified), the growth inhibition by setting is: under setting [1], 13% (inactive) and 36% (inactive); under setting [2], 98% (active) and 86% (active); (at 50.0 µM) 92.1% (active) and 91.3% (active).

As to `CC(C)=CC1CC(C)C2(CCC3(C)CC4C(C(=O)CC4(C)O)/C(C=O)=C\CC32)O1` (stereo unspecified), the growth inhibition under setting [1] was 99% (active), the growth inhibition under setting [2] was 100% (active) and the growth inhibition (at 50.0 µM) was 93.7% (active).

With `C/C(=N\O)C(CN(C)C)C(c1ccccc1)c1c(O)c2ccccc2oc1=O` (stereo unspecified), the growth inhibition is, setting by setting: under setting [1], 14% (inactive); under setting [2], 14% (inactive); (at 50.0 µM) 75.2% (active).

In the case of `COC1OC(COC(C)=O)C(OC(C)=O)C(OC(C)=O)[C]1(OC(C)=O)[Hg][O]C(C)=O` (stereo unspecified), the growth inhibition was 99% (active) under setting [1], 99% (active) under setting [2] and 99.7% (active) (at 50.0 µM).

Source of the values: PubChem BioAssay (NCI).
